# Laboratory results taken from paper PMC5540273 (PLoS ONE, 2017).
# Key:
# Conditions in all cases: concentration: 1 μM, replicates: in singlicate; n = 1
# BMPR1A = tested on: BMPR1A
# BMPR1B = tested on: BMPR1B
# BMPR2 = tested on: BMPR2
# BMX = tested on: BMX
# BRAF = tested on: BRAF
# BRK = tested on: T1, BRK
# T1 construct: gene PTK6
# BRSK1 = tested on: BRSK1
# BRSK2 = tested on: BRSK2
# BTK = tested on: BTK
# BUB1 = tested on: BUB1
# CAMK1B = tested on: CAMK1B
# CAMK1D = tested on: CAMK1D
# CAMK1G = tested on: CAMK1G
# CAMK1 = tested on: CAMK1
# CAMK2A = tested on: CAMK2A
# CAMK2B = tested on: CAMK2B
# CAMK2D = tested on: CAMK2D
# CAMK2G = tested on: CAMK2G
# CAMK4 = tested on: CAMK4
# CAMKK1 = tested on: CAMKK1
# 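Further: KINOMEscan kinase panel screen.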
Compound,%Inh (BMPR1A),%Inh (BMPR1B),%Inh (BMPR2),%Inh (BMX),%Inh (BRAF),%Inh (BRK),%Inh (BRSK1),%Inh (BRSK2),%Inh (BTK),%Inh (BUB1),%Inh (CAMK1B),%Inh (CAMK1D),%Inh (CAMK1G),%Inh (CAMK1),%Inh (CAMK2A),%Inh (CAMK2B),%Inh (CAMK2D),%Inh (CAMK2G),%Inh (CAMK4),%Inh (CAMKK1)
O=C(O)COc1ncnc2cc(-c3ccc4[nH]ncc4c3)sc12,19%,18%,63%,0%,19%,100%,5%,1%,0%,25%,7%,0%,31%,0%,0%,0%,26%,17%,7%,34%
Cn1ccc2ncnc(Oc3ccc(Nc4nc5ccccc5[nH]4)cc3)c21,0%,0%,0%,0%,0%,0%,0%,2%,0%,0%,0%,0%,0%,0%,7%,5%,2%,0%,0%,14%
CS(=O)(=O)c1ccc(-c2c(-c3ncn[nH]3)sc(N3CCOCC3)c2C#N)cc1,17%,4%,12%,0%,12%,0%,100%,32%,0%,29%,25%,16%,11%,13%,14%,30%,6%,11%,18%,19%
COc1ccc(CNC(=O)NC2CCN(c3ccnc(Nc4cc(OC)c(OC)c(OC)c4)n3)C2)cc1 (centres unmarked) [GSK1379748],1%,0%,0%,21%,0%,3%,0%,0%,32%,32%,2%,15%,8%,28%,0%,0%,16%,17%,0%,8%
COc1ccc(Nc2nccc(NCCNC(=O)Nc3ccccc3F)n2)cc1 [GSK1379901],0%,0%,6%,2%,0%,36%,16%,0%,0%,53%,35%,3%,69%,1%,0%,0%,51%,13%,0%,0%
O=C(Nc1ccccc1)Nc1cccc(Oc2ccc3nccn3n2)c1,0%,0%,0%,0%,24%,0%,0%,0%,0%,0%,0%,3%,0%,0%,0%,0%,0%,3%,7%,0%
COC(=O)c1c(-c2ccccc2)c2cc(OC)ccc2c(=O)n1Cc1ccccc1,0%,0%,0%,9%,89%,0%,9%,6%,54%,21%,0%,20%,20%,19%,15%,0%,13%,18%,0%,16%
Cc1ccc(C(=O)Nc2ccc(Nc3ccnc4cc(-c5ccccn5)ccc34)cc2O)cc1.Cl [GW440146],0%,0%,0%,14%,0%,29%,0%,0%,46%,54%,13%,20%,0%,39%,0%,0%,0%,8%,0%,0%
Cc1cccc(-c2nc(Nc3cccc(C(N)=O)c3)c3ccccc3n2)n1 [GW876019],74%,0%,14%,0%,0%,9%,18%,0%,9%,16%,0%,0%,9%,0%,0%,0%,7%,0%,3%,12%
Nc1ncnc2[nH]c(-c3ccccc3)nc12 [AH5015],0%,0%,0%,20%,6%,16%,1%,0%,1%,38%,29%,13%,0%,0%,0%,0%,0%,0%,0%,0%
